Laboratory results: PubChem BioAssay (EPA / NIEHS)
The source made the active and inactive calls. Rule for the calls: active = hit-call score of the fitted dose curve at least 0.9, where 1 is the maximum; inactive = score below 0.9.

How the values were obtained:
Settings in all cases: mRNA level, 48 h; actives raise or lower the signal
[1] = read-out: Tumor necrosis factor receptor superfamily member 6 (Homo sapiens) (UniProt P25445); assay: LTEA_HepaRG_FAS: Life Technologies and Expression Analysis (LTEA) Assay for Fas cell surface death receptor (FAS) using HepaRG (AID 2283447)
How it was run: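 Differentiated human HepaRG cells, pre-cultured 48 h, were exposed in duplicate for 48 h to 8-point half-log concentrations (top 100 uM, 0.5% DMSO) in serum-free induction medium; FAS mRNA measured by qRT-PCR, normalized to ACTB/GAPDH/POLR2A, bidirectional fit versus DMSO.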

[2] = read-out: Fatty acid synthase (Homo sapiens) (UniProt P49327); assay: LTEA_HepaRG_FASN: Life Technologies and Expression Analysis (LTEA) Assay for Fatty Acid Synthase (FASN) using HepaRG (AID 2283448)
How it was run: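 Cells were plated, cultured 48 h, switched to serum-free induction medium, then dosed in duplicate (max 100 uM, half-log dilutions, 0.5% DMSO) for 48 h. RNA was then isolated and FASN quantified by qRT-PCR.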

[3] = read-out: Cyclin D2 (CCND2), CCND2 (gene 894); assay: LTEA_HepaRG_CCND2: Life Technologies and Expression Analysis (LTEA) Assay for Cyclin D2 (CCND2) using HepaRG (AID 2283449);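 note: CCND2 transcript measured by TaqMan qRT-PCR and normalised to three housekeeping genes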
How it was run: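 In this HepaRG study, an eight-point concentration series (max 100 uM, 0.5% DMSO) is applied for 48 h. CCND2 mRNA change is derived by qRT-PCR normalised to ACTB, GAPDH and POLR2A.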

[4] = read-out: Cyclin Dependent Kinase Inhibitor 1A (CDKN1A), CDKN1A (gene 1026); assay: LTEA_HepaRG_CDKN1A: Life Technologies and Expression Analysis (LTEA) Assay for Cyclin Dependent Kinase Inhibitor 1A (CDKN1A) using HepaRG (AID 2283450)
How it was run: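 Gain or loss of CDKN1A transcript is scored by bidirectional fitting against 0.5% DMSO vehicle. Human HepaRG cultures receive chemicals for 48 h across an 8-point series peaking at 100 uM; expression comes from qRT-PCR.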

[5] = read-out: Cyclin D1 (CCND1), CCND1 (gene 595); assay: LTEA_HepaRG_CCND1: Life Technologies and Expression Analysis (LTEA) Assay for Cyclin D1 (CCND1) using HepaRG (AID 2283451);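 for AC50: TaqMan qRT-PCR transcript level normalised to ACTB GAPDH and POLR2A housekeeping genes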
How it was run: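 Expression change is measured by qRT-PCR in HepaRG cells after 48 h treatment across eight concentrations topping at 100 uM, with duplicate wells and DMSO (0.5%) serving as baseline for bidirectional fitting.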

[6] = read-out: catalase (CAT), CAT (gene 847); assay: LTEA_HepaRG_CAT: Life Technologies and Expression Analysis (LTEA) Assay for catalase (CAT) using HepaRG (AID 2283452);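 for AC50: TaqMan qRT-PCR signal normalized to ACTB GAPDH and POLR2A housekeeping genes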
How it was run: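 Differentiated HepaRG cells in serum-free induction medium were dosed 48 h in duplicate, eight half-log concentrations from 100 uM in 0.5% DMSO. Transcript measured by TaqMan qRT-PCR, normalised to ACTB/GAPDH/POLR2A, fitted bidirectionally against DMSO.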

[7] = read-out: flavin-containing dimethylaniline monooxygenases 3 (FMO3), FMO3 (gene 2328); assay: LTEA_HepaRG_FMO3: Life Technologies and Expression Analysis (LTEA) Assay for flavin-containing dimethylaniline monooxygenases 3 (FMO3) using HepaRG (AID 2283453);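 for AC50: FMO3 transcript by TaqMan qRT-PCR normalized to ACTB GAPDH and POLR2A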
How it was run: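 FMO3 transcript quantified by TaqMan qRT-PCR against three housekeeping genes after 48 h chemical exposure of HepaRG cells. Eight-point half-log series, top 100 uM, 0.5% DMSO vehicle; phenobarbital 1mM induction control; up- or down-regulation fitted.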

[8] = read-out: Cytochrome P450 (CYP1A1), CYP1A1 (gene 1543); assay: LTEA_HepaRG_CYP1A1: Life Technologies and Expression Analysis (LTEA) Assay for Cytochrome P450 (CYP1A1) using HepaRG (AID 2283454)
How it was run: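 Using HepaRG cultures with 0.5% DMSO as vehicle, eight-concentration exposures (max 100 uM) lasted 48 h. Transcript levels were measured by TaqMan qRT-PCR and normalized to ACTB, GAPDH and POLR2A.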

[9] = read-out: CFLAR gene, CFLAR (gene 8837); assay: LTEA_HepaRG_CFLAR: Life Technologies and Expression Analysis (LTEA) Assay for CFLAR gene using HepaRG (AID 2283455)
How it was run: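 Gain- or loss-of-signal changes in CFLAR transcript were fitted bidirectionally relative to 0.5% DMSO. Cells (HepaRG, duplicate wells) were dosed for 48 h across eight half-log concentrations topping at 100 uM; quantitation by TaqMan qRT-PCR.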

[10] = read-out: Forkhead box O1 (FOXO1), FOXO1 (gene 2308); assay: LTEA_HepaRG_FOXO1: Life Technologies and Expression Analysis (LTEA) Assay for Forkhead box O1 (FOXO1) using HepaRG (AID 2283456)
How it was run: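 Using one lot of HepaRG hepatic cells kept in 0.5% DMSO, the team applied test chemicals in duplicate, half-log dilutions from 100 uM, for 48 h. Expression, normalised to ACTB/GAPDH/POLR2A, was compared with vehicle in either direction.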

[11] = read-out: growth arrest and DNA damage 45 (GADD45A), GADD45A (gene 1647); assay: LTEA_HepaRG_GADD45A: Life Technologies and Expression Analysis (LTEA) Assay for growth arrest and DNA damage 45 (GADD45A) using HepaRG (AID 2283458)
How it was run: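 Transcript induction or loss, quantified by TaqMan qRT-PCR against three housekeeping genes, is the read-out. HepaRG cells received chemicals for 48 h across eight half-log concentrations from 100 uM in 0.5% DMSO; gain and loss fitted relative to DMSO.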

[12] = read-out: Forkhead box O3 (FOXO3), FOXO3 (gene 2309); assay: LTEA_HepaRG_FOXO3: Life Technologies and Expression Analysis (LTEA) Assay for Forkhead box O3 (FOXO3) using HepaRG (AID 2283459)
How it was run: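 Gene-expression endpoint: FOXO3 transcript level by qRT-PCR in HepaRG cultures treated 48 h with chemicals up to 100 uM (half-log, 0.5% DMSO vehicle).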

[13] = read-out: ABC Transporter (ABCB1), ABCB1 (gene 5243); assay: LTEA_HepaRG_ABCB1: Life Technologies and Expression Analysis (LTEA) Assay for ABC Transporter (ABCB1) using HepaRG (AID 2283460)
How it was run: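 Human liver HepaRG line treated 48 h with up to 100 uM compound (eight half-log points, 0.5% DMSO); ABCB1 mRNA change fitted bidirectionally against DMSO controls.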

[14] = read-out: growth arrest and DNA damage 45 (GADD45B), GADD45B (gene 4616); assay: LTEA_HepaRG_GADD45B: Life Technologies and Expression Analysis (LTEA) Assay for growth arrest and DNA damage 45 (GADD45B) using HepaRG (AID 2283461)
How it was run: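 Human HepaRG monolayers receive chemicals for 48 h at eight half-log concentrations, highest 100 uM, in 0.5% DMSO. Expression is measured by TaqMan qRT-PCR and normalized to ACTB, GAPDH and POLR2A.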

[15] = read-out: ABC Transporter (ABCC3), ABCC3 (gene 8714); assay: LTEA_HepaRG_ABCC3: Life Technologies and Expression Analysis (LTEA) Assay for ABC Transporter (ABCC3) using HepaRG (AID 2283462)
How it was run: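 Transcriptional change of ABCC3 in HepaRG after 48 h treatment, determined by qRT-PCR normalized to endogenous controls. Concentrations spanned eight half-log steps to 100 uM in 0.5% DMSO.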

[16] = read-out: ABC Transporter (ABCC2), ABCC2 (gene 1244); assay: LTEA_HepaRG_ABCC2: Life Technologies and Expression Analysis (LTEA) Assay for ABC Transporter (ABCC2) using HepaRG (AID 2283464)
How it was run: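 After plating and 48 h culture, HepaRG medium is replaced with serum-free induction medium and chemicals are added (8 concentrations, max 100 uM, 0.5% DMSO) for 48 h. Total RNA then undergoes qRT-PCR for ABCC2 with housekeeping normalization.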

[17] = read-out: Broad substrate specificity ATP-binding cassette transporter ABCG2 (Homo sapiens) (UniProt Q9UNQ0); assay: LTEA_HepaRG_ABCG2: Life Technologies and Expression Analysis (LTEA) Assay for ABC Transporter (ABCG2) using HepaRG (AID 2283465)
How it was run: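 Gene expression of ABCG2 in HepaRG liver cells is quantified by qRT-PCR following 48 h exposure across an eight-point series topping at 100 uM. Values come from bidirectional fitting relative to DMSO vehicle.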

[18] = read-out: ABC Transporter (ABCB11), ABCB11 (gene 8647); assay: LTEA_HepaRG_ABCB11: Life Technologies and Expression Analysis (LTEA) Assay for ABC Transporter (ABCB11) using HepaRG (AID 2283463)
How it was run: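 Using HepaRG cultures held in 0.5% DMSO, chemicals were tested at half-log dilutions from 100 uM for 48 h. Induction or suppression of ABCB11 mRNA, normalized to ACTB, GAPDH and POLR2A, was fitted bidirectionally against vehicle.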

Measured: AC50

Broad substrate specificity ATP-binding cassette transporter ABCG2 (Homo sapiens), sequence (Q9UNQ0 whole entry, looked up): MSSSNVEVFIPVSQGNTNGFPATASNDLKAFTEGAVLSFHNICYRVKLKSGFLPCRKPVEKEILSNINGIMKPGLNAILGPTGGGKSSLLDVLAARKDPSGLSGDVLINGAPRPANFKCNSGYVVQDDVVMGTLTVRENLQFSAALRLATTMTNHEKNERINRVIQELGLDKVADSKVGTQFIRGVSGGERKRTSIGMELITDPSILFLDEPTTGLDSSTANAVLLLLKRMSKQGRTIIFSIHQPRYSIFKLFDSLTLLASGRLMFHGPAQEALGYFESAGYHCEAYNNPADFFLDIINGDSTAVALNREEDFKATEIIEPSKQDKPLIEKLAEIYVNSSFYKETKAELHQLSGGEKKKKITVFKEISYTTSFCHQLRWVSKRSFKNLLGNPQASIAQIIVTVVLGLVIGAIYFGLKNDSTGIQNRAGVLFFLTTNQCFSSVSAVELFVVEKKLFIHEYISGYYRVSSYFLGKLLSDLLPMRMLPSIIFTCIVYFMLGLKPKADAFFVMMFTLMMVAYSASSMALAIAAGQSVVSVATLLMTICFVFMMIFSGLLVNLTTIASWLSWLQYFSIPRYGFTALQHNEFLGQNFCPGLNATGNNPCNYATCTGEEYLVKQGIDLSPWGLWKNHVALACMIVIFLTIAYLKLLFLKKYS
Fatty acid synthase (Homo sapiens), sequence (P49327 whole entry, looked up): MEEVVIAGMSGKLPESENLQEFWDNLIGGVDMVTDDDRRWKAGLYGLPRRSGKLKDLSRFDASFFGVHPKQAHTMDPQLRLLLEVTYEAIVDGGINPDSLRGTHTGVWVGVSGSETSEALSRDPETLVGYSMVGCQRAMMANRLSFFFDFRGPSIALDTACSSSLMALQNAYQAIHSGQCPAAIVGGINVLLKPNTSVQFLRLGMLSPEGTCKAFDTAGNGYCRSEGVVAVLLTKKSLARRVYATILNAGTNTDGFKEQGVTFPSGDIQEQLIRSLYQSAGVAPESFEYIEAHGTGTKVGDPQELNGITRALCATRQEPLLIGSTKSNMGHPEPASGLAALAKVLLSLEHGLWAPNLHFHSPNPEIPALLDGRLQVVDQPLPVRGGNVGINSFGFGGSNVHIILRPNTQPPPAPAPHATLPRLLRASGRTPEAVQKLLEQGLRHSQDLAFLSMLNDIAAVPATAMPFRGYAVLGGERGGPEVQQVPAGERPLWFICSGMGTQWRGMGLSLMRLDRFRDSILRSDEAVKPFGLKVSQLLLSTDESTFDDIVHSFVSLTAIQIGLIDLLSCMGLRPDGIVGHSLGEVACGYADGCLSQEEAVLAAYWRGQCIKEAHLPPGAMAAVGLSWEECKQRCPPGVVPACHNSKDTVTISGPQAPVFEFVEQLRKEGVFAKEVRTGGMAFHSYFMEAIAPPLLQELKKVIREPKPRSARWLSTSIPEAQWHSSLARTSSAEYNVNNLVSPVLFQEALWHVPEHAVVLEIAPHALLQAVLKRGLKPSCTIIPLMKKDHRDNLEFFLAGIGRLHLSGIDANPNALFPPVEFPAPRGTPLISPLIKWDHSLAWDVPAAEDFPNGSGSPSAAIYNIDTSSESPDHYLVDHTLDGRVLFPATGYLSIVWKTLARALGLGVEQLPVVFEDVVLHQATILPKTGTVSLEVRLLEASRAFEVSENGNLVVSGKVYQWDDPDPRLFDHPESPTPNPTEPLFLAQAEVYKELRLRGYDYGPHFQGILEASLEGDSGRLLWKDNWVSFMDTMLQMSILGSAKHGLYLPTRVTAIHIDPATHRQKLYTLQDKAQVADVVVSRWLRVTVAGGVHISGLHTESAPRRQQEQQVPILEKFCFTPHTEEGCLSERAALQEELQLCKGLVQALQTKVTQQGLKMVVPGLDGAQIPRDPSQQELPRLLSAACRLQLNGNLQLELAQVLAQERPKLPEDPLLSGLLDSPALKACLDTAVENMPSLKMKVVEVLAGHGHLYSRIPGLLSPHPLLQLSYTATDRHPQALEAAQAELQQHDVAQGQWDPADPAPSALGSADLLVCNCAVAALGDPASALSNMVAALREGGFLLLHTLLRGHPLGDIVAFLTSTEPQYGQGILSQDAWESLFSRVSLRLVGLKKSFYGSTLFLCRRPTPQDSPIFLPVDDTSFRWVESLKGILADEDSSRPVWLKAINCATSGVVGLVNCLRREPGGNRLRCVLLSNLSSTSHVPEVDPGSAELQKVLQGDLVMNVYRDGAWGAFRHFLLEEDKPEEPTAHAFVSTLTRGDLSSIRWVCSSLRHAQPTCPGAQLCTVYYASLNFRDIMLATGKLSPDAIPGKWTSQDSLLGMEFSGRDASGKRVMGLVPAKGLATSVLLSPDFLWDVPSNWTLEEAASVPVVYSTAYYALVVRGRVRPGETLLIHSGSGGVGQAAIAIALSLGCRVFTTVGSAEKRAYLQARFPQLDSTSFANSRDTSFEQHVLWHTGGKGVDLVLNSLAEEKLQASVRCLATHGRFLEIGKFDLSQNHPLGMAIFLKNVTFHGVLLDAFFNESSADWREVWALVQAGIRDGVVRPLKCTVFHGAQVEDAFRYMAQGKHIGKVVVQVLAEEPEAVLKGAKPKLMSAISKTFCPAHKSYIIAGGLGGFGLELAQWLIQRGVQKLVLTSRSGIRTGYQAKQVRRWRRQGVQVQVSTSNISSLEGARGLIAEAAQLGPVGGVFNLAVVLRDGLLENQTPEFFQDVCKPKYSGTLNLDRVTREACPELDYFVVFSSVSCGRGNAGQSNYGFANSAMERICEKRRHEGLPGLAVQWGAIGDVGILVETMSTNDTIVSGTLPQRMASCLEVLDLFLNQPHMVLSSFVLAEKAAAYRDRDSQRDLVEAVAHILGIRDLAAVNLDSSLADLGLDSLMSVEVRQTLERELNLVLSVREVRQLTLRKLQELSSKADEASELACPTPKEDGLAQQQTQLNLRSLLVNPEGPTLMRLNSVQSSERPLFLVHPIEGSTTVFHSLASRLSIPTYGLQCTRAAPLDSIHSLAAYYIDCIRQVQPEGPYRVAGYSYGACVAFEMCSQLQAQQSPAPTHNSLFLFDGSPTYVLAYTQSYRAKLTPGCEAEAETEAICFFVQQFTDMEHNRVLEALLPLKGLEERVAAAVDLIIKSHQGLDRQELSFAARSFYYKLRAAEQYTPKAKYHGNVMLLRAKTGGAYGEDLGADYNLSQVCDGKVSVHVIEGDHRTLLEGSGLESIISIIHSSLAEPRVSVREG

CC(=O)O
active: [8] 72.2 µM
not listed: [18]
inactive: all other assays above

NC(=Nc1ccccc1)Nc1ccccc1
active: [8] 50 µM
not listed: [10] | [17] | [18]
inactive: all other assays above

CC(=O)CC(c1ccccc1)c1c(O)c2ccccc2oc1=O (stereo not drawn)
active: [2] 13.4 µM
not listed: [5] | [17]
inactive: all other assays above

C#CC(O)C(CC)CCCC (stereo not drawn)
active: [8] 73.1 µM
not listed: [5] | [17]
inactive: all other assays above

OCC(O)CO
not listed: [5]
inactive: all other assays above

CCc1cc(C2=C(C(=O)O)N(c3ccccc3C(F)(F)F)S(=O)(=O)c3ccccc32)cc2c1OCO2
active: [1] 50 µM | [6] 50 µM | [7] 78.8 µM | [8] 50 µM | [13] 3.3 µM | [18] 32.1 µM | [16] 1.64 µM
not listed: [10] | [17]
inactive: all other assays above

C=CCCCCCCCCCCCC
not listed: [10]
inactive: all other assays above

CC(=O)S[C@H](C(=O)N[C@H]1Cc2ccccc2[C@H]2CCC[C@@H](C(=O)O)N2C1=O)C(C)C
not listed: [10] | [17]
inactive: all other assays above

OCC(CO)n1cnc(-c2ccc(F)cc2)c1-c1ccnc(Oc2ccccc2)n1
active: [5] 20.1 µM | [8] 50 µM | [13] 20 µM | [16] 24.7 µM | [17] 16 µM
not listed: [10]
inactive: all other assays above

NCCOCCOCCN
active: [8] 50 µM
not listed: [17] | [18]
inactive: all other assays above

CCCC[C@H]1CN(CC2CCOCC2)C(=O)OC12CCN(C1(C)CCN(C(=O)c3c(C)ncnc3C)CC1)CC2
not listed: [10] | [18]
inactive: all other assays above

CCOCCOCCO
not listed: [10] | [18]
inactive: all other assays above

CC(C)NCC(O)c1ccc(O)c(O)c1 (stereo not drawn)
active: [2] 0.219 µM | [4] 0.148 µM | [5] 0.141 µM | [6] 0.2 µM | [7] 0.451 µM | [8] 0.147 µM | [9] 0.238 µM | [16] 0.128 µM | [17] 0.156 µM
inactive: [1] | [3] | [10] | [11] | [13] | [14] | [15]

COc1ccc(OC(F)(F)F)cc1CN[C@H]1CCCN[C@H]1c1ccccc1
active: [2] 83.9 µM | [4] 89.6 µM | [5] 87.1 µM | [6] 71.6 µM | [7] 72.7 µM | [8] 12.6 µM | [9] 84.1 µM | [10] 93.8 µM | [12] 76.3 µM | [13] 83.7 µM | [16] 82.9 µM
inactive: [1] | [3] | [11] | [14] | [15] | [17]
